# NOMO-1 viab = STK33 inhibitor candidate reducing NOMO-1 cell viability. NOMO-1 AML viability, CellTiter-Glo luminescence, 72 h. inhibition, % (no concentration beside the values). hit rate 7.5% among 37,000; in the data active = inhibition above about 80%; inconclusive = no clear call, values can overlap the other calls
# STK33 kin inh = human STK33 kinase inhibition; hit rate 0.44% among 27,000; inhibition, % at 12.5 µM; Q9BYT3; ADP-Glo luminescence, MBP substrate; in the data active = inhibition above about 20%; inconclusive = no clear call, values can overlap the other calls
# Target sequence (Q9BYT3 whole entry, looked up): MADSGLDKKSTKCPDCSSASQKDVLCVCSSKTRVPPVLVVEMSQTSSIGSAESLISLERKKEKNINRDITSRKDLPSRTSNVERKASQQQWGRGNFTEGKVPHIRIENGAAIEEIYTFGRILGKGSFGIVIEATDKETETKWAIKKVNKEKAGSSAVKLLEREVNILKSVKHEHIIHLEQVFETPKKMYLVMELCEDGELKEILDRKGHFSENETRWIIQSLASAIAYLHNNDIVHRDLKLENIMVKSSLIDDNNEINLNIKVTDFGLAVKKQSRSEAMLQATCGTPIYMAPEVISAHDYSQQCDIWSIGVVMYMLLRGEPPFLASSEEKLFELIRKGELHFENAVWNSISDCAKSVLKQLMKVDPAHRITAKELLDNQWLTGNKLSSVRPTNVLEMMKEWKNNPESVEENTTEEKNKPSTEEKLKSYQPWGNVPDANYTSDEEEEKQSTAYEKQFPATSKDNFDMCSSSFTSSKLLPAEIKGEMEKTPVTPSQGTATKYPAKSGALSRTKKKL
# PD-1 reversal = reversal of PD-1 mediated T-cell inhibition; primary human CD4 T cells, PD-L1 beads, CellTiter-Glo 96 h; AID 2316; activation, % (test concentration not listed); 29,000 tested, under 10 active; call rule not given here;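 note: 0% = median vehicle wells and 100% = positive control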
# * marks the source's active call; other numbers are inactive results; ? = inconclusive; · = no result shown. The sample as a whole holds a higher share of hits than the screen did.
SMILES,NOMO-1 viab,STK33 kin inh,PD-1 reversal
COC(=O)c1cc(NC(=O)CSC2=NCCS2)cc(C(=O)OC)c1,93*,0,·
C[C@H](CO)N1C[C@H](C)[C@H](CN(C)Cc2ccc(C(F)(F)F)cc2)Oc2c(NC(=O)CCCCCC(=O)Nc3ccccc3N)cccc2C1=O,115*,·,0
COc1ccc(NC(=O)CSC2CC(=O)N(c3ccccc3)C2=O)cc1Cl (stereo unspecified),-4,-1,1
O=C(O)c1ccccc1Nc1nc(N2CCOCC2)nc(N2CCOCC2)n1,11,1,0
Cn1nnnc1SCC(=O)Nc1ccc(F)cc1,33,-1,1
Cn1c(-c2nonc2NC(=O)c2ccccc2Br)nc2ccccc21,29,9,0
Cc1sc2c(c1C)CN(C(C)(C)C)CN2C(=O)c1ccccc1,20,·,0
CCOC(=O)c1c(NC(=O)Cn2cnc3ccccc3c2=O)sc2c1CCCC2,26,-4,-2
Cc1ccccc1C1CC(=O)c2c(ccc3ccccc23)N1 (stereo unspecified),140*,·,-2
C[C@@H]1CN([C@@H](C)CO)C(=O)c2cc(NC(=O)Nc3cccc4ccccc34)ccc2O[C@@H]1CN(C)Cc1ccc(Cl)c(Cl)c1,93*,14,-4
C[C@H](CO)N1C[C@H](C)[C@H](CN(C)C(=O)Nc2ccc(C(F)(F)F)cc2)Oc2c(NC(=O)c3ccc(-c4nccs4)cc3)cccc2C1=O,93*,·,-7
C[C@H](CO)N1C[C@H](C)[C@@H](CN(C)Cc2ccc(Oc3ccccc3)cc2)Oc2c(NC(=O)c3ccc(-c4nccs4)cc3)cccc2C1=O,112*,·,-2
O=C(/C=C/c1ccc(O)c(O)c1)OCCc1ccccc1,141*,1,-11
C[C@@H]1CN([C@@H](C)CO)C(=O)c2cccc(NC(=O)Nc3ccc(C(F)(F)F)cc3)c2O[C@H]1CN(C)Cc1ccc(C(F)(F)F)cc1,116*,·,-6
CCn1c(SCC(=O)Nc2ccccc2F)nnc1-c1ccccc1,-8,-2,1
COc1ccc(OC)c2c(=O)cc(C(=O)O)oc12,16,·,0
CCOc1cccc(-c2nnc(SCC(=O)n3c4c(c5ccccc53)CCCC4)n2C)c1,-3,0,0
COc1cc(-c2nnc(SCC(=O)c3ccc(-c4ccccc4)cc3)n2C)cc(OC)c1OC,40,1,-1
COc1ccc(S(=O)(=O)Nc2ccc3c(c2)CC(=O)N([C@H](C)CO)C[C@@H](C)[C@@H](CN(C)Cc2ccc(Oc4ccccc4)cc2)O3)cc1,116*,-1,-2
Cc1ccccc1N(CC(=O)O)S(=O)(=O)c1ccc(Cl)cc1,2,-1,·
C[C@H]1[C@H]2OC3=C(C(=O)OC3(C)O)C(=O)[C@]1(C)[C@H]1CCCC[C@]1(O)[C@H]2O (stereo partly specified),12,-1,-2
COc1ccc(CN(C)C[C@H]2Oc3ccc(NC(=O)Nc4ccc(F)cc4)cc3C(=O)N([C@H](C)CO)C[C@H]2C)cc1,5,·,-1
CCOC(=O)Cc1[nH]nc2c1C(C1CC=CCC1)C(C#N)=C(N)O2 (stereo unspecified),114*,4,·
C[C@H]1CN([C@@H](C)CO)C(=O)Cc2cc(NC(=O)Nc3cccc4ccccc34)ccc2O[C@H]1CN(C)Cc1ccc(C(F)(F)F)cc1,106*,5,-2
N#Cc1ccccc1NC(=O)CSc1ccccn1,27,·,0
SMILES,NOMO-1 viab,STK33 kin inh,PD-1 reversal
C[C@@H]1CN([C@H](C)CO)C(=O)c2cc(NC(=O)Cc3cn(C)c4ccccc34)ccc2O[C@@H]1CN(C)Cc1ccc(Oc2ccccc2)cc1,108*,·,-4
COc1ccccc1NC(=O)CSc1nnc(-c2ccc(Br)cc2)n1C,8,-2,-1
O=C(CN1C(=O)COc2ccc(Cl)cc21)Nc1ccc([N+](=O)[O-])cc1,59,0,-4
O=C(O)c1cc(N=Cc2ccccc2O)ccc1O,0,·,0
Cc1sc(/N=C/c2cn(Cc3ccccc3)c3ccccc23)c(C#N)c1C,64,·,0
CC(Sc1ncnc2sc3c(c12)CCCC3)C(=O)Nc1cc(C(F)(F)F)ccc1Cl (stereo unspecified),19,-3,5
CCOC(=O)c1c[nH]c2c(C)c(Cl)ccc2c1=O,18,·,1
C[C@@H]1CN([C@H](C)CO)C(=O)c2cccc(NC(=O)Nc3ccc(F)cc3)c2O[C@H]1CN(C)CC1CC1,57,·,·
COC(=O)c1ccccc1NC(=O)COc1cccc(Cl)c1Cl,-1,3,·
COc1cc(=O)oc(C(C)C(C)O)c1CO (stereo unspecified),-5,-3,0
C[C@@H]1CN([C@@H](C)CO)C(=O)c2cccc(NC(=O)Nc3ccc(C(F)(F)F)cc3)c2O[C@H]1CN(C)S(=O)(=O)c1cccs1,88*,·,·
Oc1c(C(Nc2ccccn2)c2cccc(OC3CCCC3)c2)ccc2cccnc12 (stereo unspecified),114*,4,-12
COc1ccc(NC(=O)CCCN2C(=O)c3ccccc3C2=O)cc1Cl,-13,-7,3
COc1cc(O)c(C(=O)/C=C/c2ccccc2)c(OC)c1,93*,6,·
COc1ccc(NC(=O)C(C)Oc2ccccc2C)c([N+](=O)[O-])c1 (stereo unspecified),14,-2,·
CC(O)CNc1nc2c(c(=O)n(Cc3ccccc3F)c(=O)n2C)n1C (stereo unspecified),-1,3,0
COc1ccc(CN(C)C[C@@H]2Oc3ccc(NS(=O)(=O)c4ccc(OC)cc4)cc3CC(=O)N([C@H](C)CO)C[C@@H]2C)cc1,45,1,2
C[C@@H]1CN([C@@H](C)CO)C(=O)c2cccc(NC(=O)CCCCCC(=O)Nc3ccccc3N)c2O[C@H]1CN(C)Cc1ccncc1,5,·,0
C[C@@H]1CCCCO[C@@H](CN(C)Cc2ccccc2)[C@@H](C)CN([C@H](C)CO)C(=O)c2cc(NC(=O)Nc3ccc(C(F)(F)F)cc3)ccc2O1,115*,2,-8
CC/C=C\C/C=C\C/C=C\C/C=C\C/C=C\C/C=C\CCC(=O)O,6,1,2
Cc1ccc(S(=O)(=O)N=S(Cc2ccccc2)Cc2ccccc2)cc1,29,·,2
COc1ccc(CN(C)C[C@@H]2Oc3ccc(NC(=O)Nc4ccccc4)cc3C(=O)N([C@H](C)CO)C[C@H]2C)cc1,-1,·,·
COc1ccc(S(=O)(=O)N(CCO)c2ccccc2CN(C)C/C=C/c2ccc(Cl)cc2)cc1,83*,4,-12

# From PubChem
